Among the data in PubChem BioAssay AID1628 (Sanford-Burnham Center for Chemical Genomics, 2009) are z-score values, retold here.

About 930 (0.49%) of roughly 190,000 compounds were called active. Some of the results follow. Potency and affinity values are given separately. Unmarked numbers belong to inactive results.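 How the source made its calls: active means z-score of insulin promoter reporter brightness in nuclei below -3 at 5 µM, with at least 500 cells counted; inconclusive means wells with under 500 cells, flagged as toxic or sparse; inactive means the rest.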

A short description of the assay: insulin promoter down-regulators in MIN6 cells, imaging, high-content screening, mouse beta cells (AID 1628). The following applies: MIN6 insulin promoter GFP reporter, at 5 µM, hits give low values.
`CCCN1CCc2c(sc(NC(=S)NC(=O)c3ccccc3)c2C#N)C1`: the z-score is 5.2.
Turning to `CC1(C)CC(=O)c2sc(NS(=O)(=O)Cc3ccccc3)nc2C1`, the z-score was 1.07.
`C/C(=N\S(=O)(=O)c1ccc(C)cc1)N1CCN(S(=O)(=O)c2ccccc2)C1`: the z-score is 3.52.
With `CC(C)(CO)C(O)C(=O)NCCC#N` (configuration not stated), the z-score is -1.31.
Next, `O=c1c([N+](=O)[O-])cccn1Cc1ccc(F)cc1Cl`: 3.36.
As for `O=C(CSc1ccc2ccccc2c1)NCCc1ccc(O)c(O)c1`, the figure is -3.3 (active); as for `CC(C)Cn1cnc2c1c(=O)n(C)c(=O)n2C`, -0.43.
As for `Cn1c(SCC(=O)NC2CCCCCC2)nnc1-c1cccs1`, the figure is 2.42; as for `COc1ccccc1CC(=O)NC1CC(C)(C)NC(C)(C)C1`, 3.65; as for `CCCN1C(=O)/C(=C/C=C2\N(CC)c3ccccc3C2(C)C)SC1=S`, 12.5.
As for `Nc1cc(S(=O)(=O)Nc2ccccc2Cl)ccc1N1CCOCC1`, the z-score is 2.18.
As for `CCOc1ccccc1-c1c2cc(O)c(=O)cc-2oc2cc(O)c(O)cc12`, the figure is 8.08; as for `NS(=O)(=O)c1ccc(NC=C2C(=O)OC3(CCCCC3)OC2=O)cc1`, 3.78.
As for `CCN(CC)c1ccc(NC(=O)C2CC3CCC2C3)cc1` (configuration not stated), the figure is -2.14.
`CC(Sc1ccccc1)C(=O)NN=C1CCCCCC1` (configuration not stated): the z-score was 8.07.
As for `O=c1oc2c3c4c(cc2c(C(F)(F)F)c1CCN1CCOCC1)CCCN4CCC3`, the figure is 7.75.
Regarding `O=c1ccnc(Nc2ccc3c(c2)OCCO3)[nH]1`, the z-score is 3.66.
Next, `COc1ccccc1N1CCN(Cc2nc(N)nc(Nc3ccccc3)n2)CC1`: -3.17 (active); `CCCCn1nc2cc(C(=O)N(CC)c3ccc(OC)cc3)ccc2c1OCC`: -3.8 (active).
As for `Cc1cccc(NC(=O)Cn2cc([N+](=O)[O-])cn2)n1`, the figure is 2.86.
As for `CC(C)(C)c1ccc(OCC(=O)Nc2ccc3c4c(cccc24)C(=O)NC3=O)cc1`, the figure is 5.3; as for `Cc1cccc(-c2nnc3sc(-c4ccccc4C)nn23)c1`, -3.32 (active); as for `CCC(Sc1nnc(C)s1)C(=O)Nc1nccs1` (configuration not stated), 1.54.
Turning to `COc1ccc2cc(C(c3nnnn3C(C)(C)C)N3CCc4ccccc4C3)c(=O)[nH]c2c1` (configuration not stated), the z-score was -5.1 (active).
Next, `CCOc1ccc2nc(NCCCNS(=O)(=O)c3ccc(C)cc3)c(C#N)cc2c1`: 1.84; `CCCCNC(=O)CSc1cc(=O)n(C)c2ccccc12`: -4.57 (active).
In the case of `CC(C)c1ccc(/C=N/NC(=O)c2cccc(Cl)c2)cc1`, the z-score is -3.75 (active).
As for `COc1cccc(-n2nnc3c(=O)n(CC(=O)OCc4ccccc4)cnc32)c1`, the figure is 1.01; as for `CC1CN(C(=O)CCn2c(=O)oc3ccccc32)CC(C)O1` (configuration not stated), 8.04.
With `CC(C)OC(=O)CN1C(=O)S/C(=C/c2ccc(N3CCCCC3)o2)C1=O`, the z-score is 6.58.
As for `CCCCCn1c(=O)c(-c2nc3ccccc3[nH]2)c(O)c2ccccc21`, the figure is -5.3 (active); as for `COc1ccc2c(n1)Sc1nc3ccccc3nc1N2`, 9.57; as for `CCc1c(C)nc2ncnn2c1N1CCC(C(=O)N2CCN(c3ccc(F)cc3)CC2)CC1`, -3.04 (active).
As for `CCN(CC)C(=O)c1sc2nc(-c3cccs3)cc(-c3cccs3)c2c1N`, the figure is 4.15; as for `O=C(C1=NN(c2ccccc2)C2C(=O)N(c3cccc(Cl)c3)C(=O)C12)c1ccccc1` (configuration not stated), 3.17; as for `COC(=O)c1[nH]c2ccc(C)cc2c1NC(=O)CCN1CCN(Cc2ccc3c(c2)OCO3)CC1`, -3.87 (active).
Next, `O=C(Nc1ccc(N2CCCCC2)cc1)c1cccnc1`: 3.44; `Cc1nn(-c2ccccc2)c(C)c1NC(=O)CCl`: 3.88; `COc1ccccc1NS(=O)(=O)c1cc(NC(=O)c2ccc(=O)[nH]c2)ccc1N1CCOCC1`: -4.48 (active).
On to `CCC1COC(c2cccn2Cc2ccc(Cl)cc2)=N1` (configuration not stated), for which the z-score is 2.5.
`O=C(O)CCCCCCCCCCCc1ccccc1`: the z-score was 0.16.
Next, `COc1ccc(-c2nn(-c3ccccc3)cc2/C=C(\C#N)S(=O)(=O)c2ccccc2)cc1OC`: -4.08 (active); `Cc1cccc(N=Cc2[nH]c3ccc(Br)c(Cl)c3c2O)c1`: 16.6; `NC(=S)N/N=C/c1cccc(O)c1O`: -5.73 (active).
As for `COCCNC(=O)c1ccc2ccccc2n1`, the figure is 1.76.
Next, `COC(=O)c1cc(Nc2cc(C)c3ccc(O)cc3n2)cc(C(=O)OC)c1`: -3.19 (active).
Regarding `CN(C)C(=S)N=Nc1[nH]c2ccccc2c1O`, the z-score was -5.59 (active).
Next, `CCCNC(=O)Cc1cc(=O)[nH]c(=O)[nH]1`: -3.04 (active).
As for `C=CCC(c1ccccc1)N(C(C)=O)c1ccco1` (configuration not stated), the figure is 3.62; as for `COc1ccccc1N/C=C/c1onc(C)c1[N+](=O)[O-]`, 4.57.
Next, `COCc1cc(C)nc(Nc2ccccc2C)c1C#N`: 3.32; `COc1cccc(NC(=O)Cn2c(-c3cncs3)nc3ccccc32)c1`: 5.27; `COc1ccc(C(=O)Nc2cccnc2)cc1OC`: 2.67.
For `CN1CC=C2C(C#N)=C(N)C(C#N)(C#N)C(c3ccsc3)C2C1` (configuration not stated), the z-score was 4.07.
As for `COc1ccc(N=C2NC(=O)S/C2=C\c2ccc(N(C)C)cc2)cc1`, the z-score was 3.4.
As for `CC1(C)Cc2c(C#N)c(SCC(=O)c3ccccc3)nc(N3CCOCC3)c2CS1`, the figure is -3.04 (active).
In the case of `O=C1c2cccc3c(O)ccc(c23)C(=O)N1Cc1ccccc1`, the z-score was 5.05.
Next, `COc1ccc(-c2csc(NC(=O)c3ccccc3NS(=O)(=O)c3ccc(F)c(F)c3)n2)cc1`: -4.95 (active); `CC(Cc1c[nH]c2ccccc12)C(=O)O` (configuration not stated): 0; `CCN1CCN(c2ncc3c(n2)CC(c2cc(OC)c(OC)c(OC)c2)CC3=O)CC1` (configuration not stated): -3.96 (active).
Regarding `CCn1c2ccccc2c2nnc(SCC(=O)Nc3cc(C)on3)nc21`, the z-score was 3.98.
For `Cc1ccccc1C(=O)NCCCc1ccccc1`, the z-score was -5.2 (active).
